From PubChem BioAssay AID504727 (Broad Institute, 2011)
The source made the active and inactive calls.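 How the source made its calls: active means fitted half-maximal concentration AC50 at or below ten times the highest valid tested dose, with signal falling as DNA is displaced (actives reach about 34 µM in these data); inconclusive means flat fit at moderate signal loss, or poor fit quality; inactive means the rest, including signal rising instead of falling.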

experiment: acridine orange-DNA binding displacement – biochemical, fluorescence polarization, cherry-picked samples, set 2, artefact control for KSHV LANA DNA-binding inhibitor project, dose response (AID 504727); conditions: series mostly up to 35 µM

Compound	AC50
Cc1cc[n+](-c2[nH]c(=O)sc2/C=N/N=C(\[O-])c2ccccc2)cc1C	12.9 µM (active)
Cc1nc2ccccc2n2c(O)c(CC(=O)O)cc12	10.2 µM (active)
O=S(=O)(O)c1cc(O)c(N=Nc2ccc(O)cc2O)c2ccccc12	inactive
CCN(Cc1ccccc1)S(=O)(=O)c1cc2[nH]c(=O)c(=O)[nH]c2cc1C	inactive
Nc1ccccc1C(=O)N1O[C@@H]2C=C[C@H]1CC2	inactive
Nc1c(C(=O)Nc2ccccc2F)sc2nc(Cc3ccccc3)cc(C(F)(F)F)c12	20.2 µM (active)
Nc1cc(N)nc(SCC(=O)N2CCCCC2)n1	inactive
Cc1cc(C)n2nc(C(=O)OC(C)C(=O)c3cc(C)c(C)cc3C)nc2n1 (stereo not drawn)	inactive
Cc1cccc(N(Cc2ccccc2)C(=O)C2CCN(C(=O)c3ccccc3C)CC2)c1	inactive
CCN(C(=O)COC(=O)CCCOc1ccc(Cl)cc1C)c1c(N)n(Cc2ccccc2)c(=O)[nH]c1=O	inactive
CN(CC(=O)Nc1ccc(N2CCOCC2)cc1)C(=O)CSc1ccc(Br)cc1	inactive
O=C(CCCN1C(=O)/C(=C\c2ccco2)SC1=S)Nc1ccc(O)cc1C(=O)O	inactive
NC(=O)C1(N2CCCCC2)CCN(Cc2ccc(Br)cc2)CC1	inactive
COc1ccc(C2C(C(=O)c3cccs3)=C(O)C(=O)N2c2nncs2)cc1 (stereo not drawn)	3.42 µM (active)
Cc1cc2nc3c(=O)n(C4CCCCC4)c(=O)[nH]c3nc2cc1N	10.6 µM (active)
S=c1c2c(nc3nc[nH]n13)CCC2	inactive
Cc1cc(C)c2c(c1)NC(C(=O)O)C1CC=CC21 (stereo not drawn)	inactive
O=C(OCc1ccccc1)N1C=CC2CC1c1c(Cl)cccc12 (stereo not drawn)	inactive
CC(C)(C)OC(=O)N1CCC[C@H]1c1nnc(SCc2cccc(Cl)c2)o1	inactive

Compound	AC50
COC(=O)c1cccc(COC(=O)c2ccccc2NC(=O)c2ccco2)c1	inactive
COC(=O)C[n+]1cccc2ccccc21	8.59 µM (active)
COC(=O)C1=COC(C)C2CN3CCc4c([nH]c5ccccc45)C3CC12 (stereo not drawn)	inactive
Cc1noc(C)c1C(=O)N1CCN(c2ccc(OCc3ccccc3)cc2)CC1	inactive
CCOC(=O)c1ccccc1Nc1cc(C)nc2nc(C)nn12	inactive
COc1cc(NC(=O)c2ccc(CNc3c(N4CCCC4)c(=O)c3=O)cc2)cc(OC)c1OC	inactive
O=C(Cn1ncc(N2CCCC2)c(Cl)c1=O)c1ccc(Cl)cc1	inactive
O=C(NC1(O)C(=O)c2ccccc2C1=O)c1c(Cl)cccc1Cl	inactive
CSc1n[nH]c(=O)n1-c1cccc(Cl)c1	inactive
COc1ccc(Br)cc1CNC(=O)CCCc1cn(C)c2ccccc12	inactive
Cc1c(Cl)cccc1NS(=O)(=O)c1ccc2c(c1)C1C=CCC1C(c1ccc(C(=O)O)cc1)N2 (stereo not drawn)	inactive
O=C(Nc1ccc2c(c1)OCO2)N1CCCc2ccccc21	inactive
CC(=O)Nc1ccc(S(=O)(=O)Nc2nc3ccccc3nc2Nc2ccc(C(=O)O)c(O)c2)cc1	inactive
C=CC[C@@H](CC(=O)N(CCO)Cc1ccccc1)C(=O)NC[C@H](OC(=O)[C@@H](CC=C)CC(=O)OC(C)(C)C)c1ccccc1	inactive
CC(C)C(C(=O)O)N1C(=O)/C(=C/C=C/c2ccco2)SC1=S (stereo not drawn)	inactive
Cc1c(C)n(Cc2ccccc2)c2ncnc(Cl)c12	inactive
O=c1cc2c(=O)oc3cc(O)c(O)oc3c2c(O)c1O	inactive
Nc1ccc2nc3c(=O)[nH]c(=S)[nH]c3nc2c1	3.69 µM (active)
COc1ccc(-c2cc(C(=O)N(C)CCc3ccc(OC)c(OC)c3)c3ccccc3n2)cc1	inactive
